Test results reported in PubChem BioAssay (Tox21).
Records with an inconclusive call do not appear. The source made the active and inactive calls. Calls follow the shape of the dose curve; as a rule, active = well fitted inhibition curve with a large enough effect in the repeat runs; inconclusive = weak or mixed curves; inactive = no such curve, though single readings can be large or run the other way.
% is scaled to controls: 0 for no effect and ±100 for the full control effect; potency is read from the fitted curve at half-maximal effect.

These compounds were tested against Cytochrome P450 2D6 (Homo sapiens) (UniProt P10635) (assay: Cytochrome P450 Family 2 Subfamily D Member 6 (CYP2D6) small molecule antagonists: luciferase reporter qHTS assay (AID 1671196; also: nearly all actives have a fitted effect of over 50% in size)). Details: P450-Glo CYP2D6 enzyme assay, luciferin luminescence, 1 h; series mostly up to 115 µM; activity change, negative = inhibition: at the top concentration.
Chain of Cytochrome P450 2D6 (Homo sapiens) (P10635 whole entry, looked up): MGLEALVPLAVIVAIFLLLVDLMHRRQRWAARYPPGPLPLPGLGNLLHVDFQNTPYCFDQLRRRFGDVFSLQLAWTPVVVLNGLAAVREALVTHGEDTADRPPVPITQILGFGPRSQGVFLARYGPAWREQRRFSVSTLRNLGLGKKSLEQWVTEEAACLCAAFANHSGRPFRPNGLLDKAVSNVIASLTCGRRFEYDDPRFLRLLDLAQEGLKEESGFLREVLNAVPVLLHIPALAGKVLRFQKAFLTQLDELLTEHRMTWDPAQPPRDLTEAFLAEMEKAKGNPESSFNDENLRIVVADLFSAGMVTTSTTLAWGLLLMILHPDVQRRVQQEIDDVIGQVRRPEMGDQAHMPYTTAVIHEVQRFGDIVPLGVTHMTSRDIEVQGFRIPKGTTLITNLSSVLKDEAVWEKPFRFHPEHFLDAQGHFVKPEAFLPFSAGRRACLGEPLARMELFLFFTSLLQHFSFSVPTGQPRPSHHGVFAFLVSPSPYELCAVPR
Description: U.S. Tox21 Program National Center for Advancing Translational Sciences [NCATS] U.S. Environmental Protection Agency [EPA] National Institutes of Environmental Health Sciences [NIEHS] National Toxicology Program [NTP] U.S. Food and Drug Administration [FDA] Tox21 Assay Overview: Cytochrome P450 (CYP) enzymes are membrane-bound hemeproteins that play a key role in metabolism of drugs and xenobiotics. Evaluation of the effect of chemicals on CYP isozymes is useful to minimize the adverse drug reactions and toxicities in drug development process. Tox21 chemicals were tested for their effect on CYP enzyme activities by using P450-Glo (TM) screening systems (Promega Corporation, Madison, WI). These systems provide a luminescent method containing proluciferin substrates and are converted to luciferin products by CYP isozymes. The luciferin products formed are detected with a luciferin detection reagent, and the amount of light produced is proportional to CYP activity. P450-Glo (TM) CYP2D6 screening system (Catalog. No. V9890) was used to detect the compounds that interfere in CYP2D6 activity.
Tox21 Assay Protocol Summary: Two ul of enzyme-substrate mix was dispensed into medium binding white/solid 1536-well plates (Greiner Bio-One North America Inc., Monroe, NC) using a BioRaptr Flying Reagent Dispenser (FRD, Beckman Coulter, Brea, CA). […] The assay plates were incubated at room temperature for 10 min. Then 2 ul of NADPH regeneration solution was added to each well of the assay plates using an FRD and incubated at room temperature for 1 h. The reaction was stopped by adding 4 ul of detection reagent using an FRD and after 20 min incubation at room temperature the luminescence signal was measured using a ViewLux plate reader (Perkin Elmer, Shelton, CT). Data were expressed as relative luminescence units.
For CCCCCC1Nc2cc(C(F)(F)F)c(S(N)(=O)=O)cc2S(=O)(=O)N1 (stereo not given), the Potency was 13.8 µM (active). For CC(C)COC(=O)COc1ccc(Cl)cc1Cl, the “activity change, negative = inhibition” value was -11.1% (inactive). CO/N=C(/C(=O)N[C@@H]1C(=O)N2C(C(=O)O)=C(Cn3nnc(C)n3)CS[C@H]12)c1csc(N)n1 was tested, and the “activity change, negative = inhibition” value was -6.55% [at 53 µM] (inactive). COC(=O)CCC(=O)O was tested, and the “activity change, negative = inhibition” value was -12.8% (inactive). In the case of Nc1nc(=O)n([C@@H]2O[C@H](CO)[C@@H](O)[C@@H]2F)cc1I, the “activity change, negative = inhibition” value is reported as -0.57% [at 53 µM] (inactive). In the case of BrC/C=C/CBr, the activity change, negative = inhibition is reported as -5.12% [at 23.6 µM] (inactive). With CC(C)C(=O)Nc1cccc(C(F)(F)F)c1 the “activity change, negative = inhibition” value was 0.663% [at 53 µM] (inactive). With CCC(CO)CO the “activity change, negative = inhibition” value was -15.6% (inactive). C=CCOc1cc(Cl)ccc1C(=O)NCCN(CC)CC was tested, and the Potency was 0.275 µM (active). With CNCc1ccccc1 the “activity change, negative = inhibition” value was -91.8% [at 53 µM] (inactive). For CN(C)CCCNCCC#N, the “activity change, negative = inhibition” value was -24.4% (inactive). In the case of O=c1[nH]c(=O)c2ccccc2o1, the “activity change, negative = inhibition” value is reported as 1.01% [at 53 µM] (inactive). In the case of CCC(C)(CCC(C)C)C(=O)[O-].CCC(C)(CCC(C)C)C(=O)[O-].[Zn+2] (stereo not given), the “activity change, negative = inhibition” value is reported as -27.2% (inactive). For OCCCCCCCl, the “activity change, negative = inhibition” value was -1.58% (inactive). With CCNC(=O)/C=C/c1cccc(Br)c1 the “activity change, negative = inhibition” value was -10.2% [at 53 µM] (inactive). CCN1CN(CC)CN(CC)C1 was tested, and the “activity change, negative = inhibition” value was -23.6% (inactive). With O=P(O)(O)OCC(O)CO (stereo not given) the “activity change, negative = inhibition” value was -16.2% [at 53 µM] (inactive). In the case of CCCCCN(CCCOC)C(=O)C(CCC(=O)O)NC(=O)c1ccc(Cl)c(Cl)c1 (stereo not given), the “activity change, negative = inhibition” value is reported as -19.6% [at 53 µM] (inactive). In the case of O=[Si]=O, the “activity change, negative = inhibition” value is reported as -23.5% (inactive). In the case of CC(C)CCCC(C)CC=O (stereo not given), the “activity change, negative = inhibition” value is reported as -25.6% (inactive). In the case of CC(=O)/C=C/c1ccco1, the “activity change, negative = inhibition” value is reported as -4.14% (inactive). For CCCCC/C=C/CC(=O)OC, the “activity change, negative = inhibition” value was -5.14% (inactive). With O=C(Nc1cccc(C2=NCCN2)c1)Nc1cccc(C2=NCCN2)c1 the Potency was 16.9 µM (active). For CC(C)(C)NCCO, the “activity change, negative = inhibition” value was -0.9% (inactive). For COCCOCCOCCOC, the “activity change, negative = inhibition” value was -1.73% (inactive). For CC(C)CCCCCCOC(=O)C1CCCCC1C(=O)OCCCCCCC(C)C (stereo not given), the “activity change, negative = inhibition” value was -11.4% (inactive). With CCC(C)N (stereo not given) the “activity change, negative = inhibition” value was 0.253% (inactive). Nc1cc(C(=O)O)ccc1Cl was tested, and the “activity change, negative = inhibition” value was -21.3% (inactive). With C=C(C)C(=O)OC the “activity change, negative = inhibition” value was -7.62% (inactive). For CC(=O)OCC(=O)[C@@]1(O)[C@H](OC(C)=O)C[C@H]2[C@@H]3CCC4=CC(=O)C=C[C@]4(C)[C@@]3(F)[C@@H](O)C[C@@]21C, the “activity change, negative = inhibition” value was -8.37% [at 53 µM] (inactive). In the case of CCOC(=O)CCCCCCCCC(=O)OCC, the “activity change, negative = inhibition” value is reported as -20.7% (inactive). In the case of Cc1cccc(C(=O)O)c1[N+](=O)[O-], the Potency is reported as 31.8 µM (active). For O=C1OC(=O)c2cc(Oc3ccc4c(c3)C(=O)OC4=O)ccc21, the “activity change, negative = inhibition” value was -11.8% (inactive). In the case of C=C(C)C(=O)OC1CC(C)CC(C)(C)C1 (stereo not given), the “activity change, negative = inhibition” value is reported as 0.748% (inactive). CCC(=O)c1ccc(O)cc1 was tested, and the “activity change, negative = inhibition” value was -6.49% [at 53 µM] (inactive). For C[C@H](CCC(=O)O)[C@H]1CC[C@H]2[C@@H]3[C@H](O)C[C@@H]4C[C@H](O)CC[C@]4(C)[C@H]3C[C@H](O)[C@]12C, the “activity change, negative = inhibition” value was 1.02% [at 53 µM] (inactive). In the case of CC(C)(c1ccc(Oc2ccc3c(c2)C(=O)OC3=O)cc1)c1ccc(Oc2ccc3c(c2)C(=O)OC3=O)cc1, the Potency is reported as 39.7 µM (active). For COc1cc(C=O)ccc1OC(=O)C(C)C, the “activity change, negative = inhibition” value was -10.7% (inactive). For CCCCCCCCCCCCCCCCI, the activity change, negative = inhibition was -2.1% [at 23.6 µM] (inactive). In the case of CC(CC(=O)O)CC(C)(C)C (stereo not given), the “activity change, negative = inhibition” value is reported as -18.6% (inactive).
